We go through 12 compounds from PubChem BioAssay (NCATS).

“And” between values parts separate entries of the source, which are not always exact repeats. Equal entries are not always repeated. Values without a mark were called inactive. Inconclusive results are not listed. The source made the active and inactive calls. Unless noted, the call rests on the fitted dose curve; in most records, active means well fitted curve in the direction sought with a large enough effect; inconclusive means small, poorly fitted or top-dose-only effect, or another doubt; inactive means no such curve, though single readings can be large; an effect the other way counts as inactive or inconclusive.

The subject of one test is WaGa. The test is described as follows: qHTS assay to identify novel small-molecules to repurpose for Merkel cell carcinoma treatment (AID 1296009). Further: nearly all actives have a fitted effect of over 60% in size. Further: potency means the concentration at half of the fitted maximal effect. The note with it: MCC and control cell lines, CellTiter-Glo viability, 72 h; series mostly up to 46 µM. In a few lines: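 After compound transfer in DMSO, plates were kept 72 hr at 37 degree celsius. Luminescent ATP signal from CellTiter-Glo served as viability measure, normalized against DMSO and no-cell controls.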
Background: qHTS replaces the single test concentration by a dilution series.

The subject of the next test is C33A. Description: Primary qHTS to identify gynecologic anti-cancer compounds using libraries of approved drugs and bioactive compounds (AID 1345084). Further: nearly all actives have a fitted effect of over 55% in size. Further: potency means the concentration at half of the fitted maximal effect. The settings on record: Gynecologic cancer cell panel viability, ATPlite luminescence, 48 h; series mostly up to 57.5 µM. In a few lines:
(§1)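 Measured: luminescence after ATPlite addition (15 min, RT). Exposure: 48 h, 37 C, 5% CO2.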

A further test has as its system CASKI. The description is as above. The settings on record: Gynecologic cancer cell panel viability, ATPlite luminescence, 48 h; series mostly up to 57.5 µM. An outline of the steps: as §1
A further test deals with Es-2. The description is as above. The settings on record: Gynecologic cancer cell panel viability, ATPlite luminescence, 48 h; series mostly up to 57.5 µM. In a few lines: as §1
A further test relates to HeLa. Described as above. The settings on record: Gynecologic cancer cell panel viability, ATPlite luminescence, 48 h; series mostly up to 57.5 µM. An outline of the steps:
as §1
(ATP-based viability assays read luminescence as a measure of living cells.)

In a further test the test system is Hek293T. Described as above. The settings on record: Gynecologic cancer cell panel viability, ATPlite luminescence, 48 h, control line for the selectivity index; series mostly up to 57.5 µM. In a few lines:
as §1

The test system of the next test is JEG-3. The description is as above. The note with it: Gynecologic cancer cell panel viability, ATPlite luminescence, 48 h; series mostly up to 57.5 µM. In a few lines:
as §1

The subject of the next test is OV90. The test is described as above. The note with it: Gynecologic cancer cell panel viability, ATPlite luminescence, 48 h; series mostly up to 57.5 µM. In a few lines: as §1
In the next test the test system is PA-1. The description is as above. The settings on record: Gynecologic cancer cell panel viability, ATPlite luminescence, 48 h; series mostly up to 57.5 µM. In a few lines: as §1
The test system of the next test is SKOV3. Described as above. The settings on record: Gynecologic cancer cell panel viability, ATPlite luminescence, 48 h; series mostly up to 57.5 µM. An outline of the steps:
as §1

In the next test the test system is Tov-21-G. The test is described as above. The settings on record: Gynecologic cancer cell panel viability, ATPlite luminescence, 48 h; series mostly up to 57.5 µM. In a few lines:
as §1

For the next test, the system named is Tov112D. Described as above. The settings on record: Gynecologic cancer cell panel viability, ATPlite luminescence, 48 h; series mostly up to 57.5 µM. An outline of the steps:
as §1

The nature of test [1]: Drug repurposing screens with cells derived from glioblastoma tumor samples (AID 1345199). Further: nearly all actives have a fitted effect of over 40% in size. Further: potency means the concentration at half of the fitted maximal effect. On activity, negative = cell killing: on the % scale 0 is the no-effect control and ±100 the full control effect. The note with it: GBM patient neurospheres viability, ATP luminescence, 48 h. An outline of the steps: (§2)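 Four patient lines of CD133+ GBM neurospheres were screened at several concentrations; hits were retested in those lines plus three slower-growing GBM lines, using 48-hour treatment and ATP-based viability.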

The subject of another test is astro. The test is described as above. The settings on record: viability, ATP luminescence, 48 h; series mostly up to 45.9 µM. In a few lines:
as §2

Another test concerns CAOV3. The test is described as follows: Primary qHTS to identify gynecologic anti-cancer compounds using libraries of approved drugs and bioactive compounds (AID 1345084). Further: nearly all actives have a fitted effect of over 55% in size. Further: potency means the concentration at half of the fitted maximal effect. The settings on record: Gynecologic cancer cell panel viability, ATPlite luminescence, 48 h; series mostly up to 57.5 µM. An outline of the steps: as §1
In test [2] the target is Nuclear receptor subfamily 1 group I member 2 (Rattus norvegicus) (UniProt Q9R1A7). Description: qHTS assay for small molecule activators of the rat pregnane X receptor (rPXR) signaling pathway (AID 651751; call rule not given here; further: 0% is about no effect). The settings on record: rPXR reporter cells, luciferase (One-Glo), 24 h.
[3] abbreviates: at 45.9 µM (top of the series), tumour line B.
[4] abbreviates: at 45.9 µM (top of the series), tumour line D.
The mark [5] stands for this setting: at 46 µM (top of the series), tumour line A.

Sequence of Nuclear receptor subfamily 1 group I member 2 (Rattus norvegicus) (Q9R1A7 whole entry, looked up): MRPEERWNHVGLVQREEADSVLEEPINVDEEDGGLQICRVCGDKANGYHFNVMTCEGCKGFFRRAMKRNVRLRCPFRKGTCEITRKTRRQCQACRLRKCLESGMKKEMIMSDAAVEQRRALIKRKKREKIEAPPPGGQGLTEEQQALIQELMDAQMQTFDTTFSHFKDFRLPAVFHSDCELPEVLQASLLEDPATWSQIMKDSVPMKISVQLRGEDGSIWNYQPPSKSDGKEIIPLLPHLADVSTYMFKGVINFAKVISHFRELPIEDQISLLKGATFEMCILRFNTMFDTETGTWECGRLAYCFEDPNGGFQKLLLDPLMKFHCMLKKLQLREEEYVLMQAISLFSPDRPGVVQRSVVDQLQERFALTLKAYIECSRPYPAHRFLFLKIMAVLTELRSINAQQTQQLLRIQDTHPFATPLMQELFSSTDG

Regarding `CC1(C)C(C=C(Cl)Cl)C1C(=O)OC(C#N)c1cccc(Oc2ccccc2)c1` (centres undefined), the Potency result with WaGa, in the test with C33A, in the test on Es-2, in the test with HeLa, with OV90 and with PA-1 was “inactive” in each case. For the same compound, the Potency entry in the test on Tov-21-G, in the test on Tov112D and with astro was “inactive” each time. Besides, the compound was called inactive with CASKI, in the test on Hek293T, in the test on JEG-3 and in the test with SKOV3. The activity, negative = cell killing in [1] (setting [3]) was -16.8%; in test [1] (at 46.1 µM (top of the series), tumour line C) it was -35.5%. Besides, in test [1] (tumour line A), the Potency is 25100 nM (active).
Take `COC(=O)C(Cl)C(=O)OC`: the Potency entry in the test on WaGa, in the test with C33A, in the test on Es-2, in the test on HeLa, with OV90 and in the test with PA-1 was “inactive” each time. Besides, the Potency result in the test on Tov-21-G and with Tov112D was “inactive” in each case. Also, the result with CASKI, in the test with Hek293T, with JEG-3 and in the test with SKOV3 was inactive. Moreover, the activity, negative = cell killing is -9.36% in test [1] (setting [3]), -17% in test [1] (setting [4]) and -23.7% in test [1] (setting [5]).
Turning to `CC(C(=O)c1ccccc1)N(C)C` (centres undefined), the Potency result with WaGa, in the test on Es-2, in the test on HeLa, in the test with OV90, in the test with PA-1 and with Tov-21-G was “inactive” in each case. In addition, the Potency entry in the test on Tov112D was “inactive”. Besides, the outcome with CAOV3, in the test with CASKI, in the test with JEG-3 and with SKOV3 was inactive.
With `COc1cccc2c1C(=O)c1c(O)c3c(c(O)c1C2=O)C[C@@](O)(C(=O)CO)CC3OC1CC(N2CCOC(OC)C2)C(O)C(C)O1` (some centres undefined), the Potency was 23.7 nM (active) in the test on WaGa; 282 nM (active) in the test with C33A; 224 nM (active) in the test on HeLa; 447 nM (active) in the test with OV90; 100 nM (active) with Tov-21-G; 100 nM (active) in the test with Tov112D.
On to `O=C1c2ccccc2C(=O)c2ccccc21`, for which the Potency entry with WaGa, with C33A, in the test on Es-2, in the test with HeLa, with OV90 and in the test with PA-1 was “inactive” throughout. The Potency entry in the test on Tov-21-G, with Tov112D and with astro was “inactive” throughout. The result in the test on CASKI, in the test with Hek293T, with JEG-3 and in the test with SKOV3 was inactive. Moreover, the results for the activity, negative = cell killing in test [1] (setting [3]) and in test [1] (setting [4]) were 4.04% and -17.8%, respectively. Also, the max response in test [2] is 4.64%.
With `COC(=O)[C@@H](N)CCCN/C(N)=N/[N+](=O)[O-]`, the Potency result with WaGa, in the test with C33A, with Es-2, in the test with HeLa, with OV90 and with PA-1 was “inactive” each time. The Potency entry in the test on Tov-21-G, in the test with Tov112D and in the test on astro was “inactive” each time. In addition, the compound was called inactive in the test on CASKI, with Hek293T, in the test on JEG-3 and with SKOV3. Besides, the activity, negative = cell killing in test [1] (setting [3]) was 0.524%; in test [1] (setting [4]), -1.49%; in test [1] (setting [5]) it was -15.6%.
With `C#C[C@]1(O)CC[C@H]2[C@@H]3CCC4=CC(=O)CC[C@]4(C)[C@H]3CC[C@@]21C`, the Potency entry with WaGa, in the test on C33A, in the test on Es-2, in the test on HeLa, in the test with OV90 and in the test on PA-1 was “inactive” each time. For the same compound, the Potency result in the test on Tov-21-G, in the test with Tov112D and in the test on astro was “inactive” throughout. Moreover, the call in the test with CASKI, in the test on Hek293T, in the test with JEG-3 and in the test with SKOV3 was inactive. Moreover, the activity, negative = cell killing in test [1] (setting [3]) was -23.4% and -19.6%; in test [1] (setting [4]), -13.1% and -15.3%; in test [1] (setting [5]), -19.9%.
Turning to `CC(C)C[C@H](CN)CC(=O)O`, the Potency result in the test with WaGa was “inactive”. The activity, negative = cell killing in test [1] (setting [3]) is 2.42%; in [1] (setting [4]), -14.3%; in test [1] (setting [5]) it was -19.6%.
With `C[C@](O)(CS(=O)(=O)c1ccc(F)cc1)C(=O)Nc1ccc(C#N)c(C(F)(F)F)c1`, the Potency in the test with WaGa was 13200 nM (active); in test [1] (tumour line A), 12600 nM (active). In addition, the activity, negative = cell killing in [1] (setting [3]) was -21.4%.
On to `CCCCC/C=C\C/C=C\C/C=C\C/C=C\CCCC(=O)NCC(=O)O`, for which the Potency entry in the test on WaGa, with C33A, with Es-2, in the test on HeLa, in the test on OV90 and in the test with PA-1 was “inactive” throughout. The Potency entry in the test with Tov-21-G and with Tov112D was “inactive” in each case. Further, the call in the test with CASKI, in the test with Hek293T and in the test on JEG-3 was inactive. For the same compound, the activity, negative = cell killing was -24.5% in [1] (at 4.17 µM (top of the series), tumour line A); -4.38% in [1] (at 4.17 µM (top of the series), tumour line B); -5.18% in [1] (at 4.17 µM (top of the series), tumour line D).
`CCN[C@H](C)Cc1cccc(C(F)(F)F)c1`: the Potency result with WaGa, in the test on C33A, in the test on Es-2, with HeLa, in the test with OV90 and in the test on PA-1 was “inactive” in each case. The Potency result in the test with Tov-21-G and in the test with Tov112D was “inactive” each time. The call in the test on CASKI, with Hek293T, in the test on JEG-3 and in the test on SKOV3 was inactive. The activity, negative = cell killing in test [1] (at 91.6 µM (top of the series), tumour line B) is -5.97%; in [1] (at 91.6 µM (top of the series), tumour line D), -5.78%.
On to `CCOP(=S)(OCC)Oc1ccc2c(C)c(Cl)c(=O)oc2c1`, for which the Potency entry with C33A, in the test on Es-2, in the test with HeLa, in the test on OV90, in the test on PA-1 and in the test with Tov-21-G was “inactive” each time. The Potency entry with Tov112D was “inactive”. For the same compound, the compound was called inactive in the test with CASKI, with Hek293T, in the test on JEG-3 and in the test on SKOV3. In addition, the activity, negative = cell killing in test [1] (setting [3]) was -3.04%; in test [1] (setting [4]) it was 6.08%.
